Most compounds without a hit are left out; they make up all but 19% or so of the library.
Giardia kill: Giardia lamblia killing; AID 540267; Giardia lamblia trophozoite viability; activity change, % at 7.66 µM, hits read low; hit rate 0.15% among 340,000; in the data active = activity change below about -80%; inconclusive = between about -30% and that limit;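 also: parasites exposed to compound for two days anaerobically before the ATP read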
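Killing of trophozoites was scored by loss of ATP luminescence after a 48 hrs anaerobic exposure to compounds at 37 deg C, using 100 cells per well.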
ELG1 DNA repair: ELG1-dependent DNA repair inhibition | HEK293T ELG1-luciferase reporter, luminescence, 16 h; DNA damage induced by 5-fluorouridine | Potency, µM (highest dose often 46.1 µM), without a hit: at the highest dose activity change, negative = inhibition, most hits filed as inhibitors | AID 504467 | hit rate 2.3% among 330,000; also: potency is read from the fitted curve at half-maximal effect; nearly all actives have a fitted effect of over 55% in size
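Luminescence from the luciferase reporter, measured 30 min after ONE-Glo reagent at room temperature, was the read-out. Beforehand, 2,000 cells per well were exposed for 16 hr at 37 °C to 5-fluorouridine together with compound or vehicle.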
TDP1 cell CPT: DT40-hTDP1 cell growth loss with CPT. chicken DT40 Tdp1-/-;hTDP1 cells + 20 nM CPT, ATP luminescence, 48 h. Potency, µM (series often up to 46.2 µM), for the others: at the highest dose activity change, negative = growth inhibition, hits mostly inhibitors. hit rate 12% among 420,000. AID 686979; also: potency is read from the fitted curve at half-maximal effect; nearly all actives have a fitted effect of over 55% in size
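Chicken DT40 Tdp1-/- cells complemented with human TDP1, 400 cells/well, exposed to compounds plus 20 nM camptothecin for at least 48 h at 37 C; viability read as ATP content by CellTiter-Glo luminescence.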
IL1B secr inh: blocks inflammasome-driven IL-1 beta release; THP-1 LPS/ATP IL-1B secretion, AlphaLISA, 16 h; stronger effect = lower value; activity change, % at 57.5 µM; hit rate 4.7% among 360,000; AID 743279; in the data active = activity change below about -50%; inconclusive = mostly about -30% to -49%
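Secreted IL-1B measured by AlphaLISA bead assay after 16 h compound exposure of THP-1 cells; compounds (final up to 57.5 uM) added 1 h before LPS (250 ng/mL) and ATP (1.25 mM) stimulation; lower signal means less secretion.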
DT40 TDP1 no CPT: qHTS for Inhibitors of human tyrosyl-DNA phosphodiesterase 1 (TDP1): qHTS in cells in absence of CPT | DT40 Tdp1-/- hTDP1 cells, no CPT, ATP luminescence, 48 h | AID 686978, 2013 | Potency, µM (titrated, usually from 46.2 µM), for the others: at the highest dose activity change, negative = growth inhibition, hits mostly inhibitors | hit rate 15% among 420,000; also: potency is read from the fitted curve at half-maximal effect; nearly all actives have a fitted effect of over 55% in size
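Luminescent ATP content (CellTiter-Glo) served as the growth readout. Knockout chicken DT40 cells expressing human TDP1 were exposed to compounds without camptothecin for a minimum 48 hr at 37 °C.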
TDP1 inh: TDP1 (human) enzyme inhibition. hit rate 0.28% among 350,000. Potency, µM (highest dose often 130 µM), without a hit: top-dose activity change, negative = inhibition, actives largely listed as inhibitors. recombinant TDP1, AlphaScreen DNA substrate cleavage. AID 485290. Q9NUW8; also: potency is read from the fitted curve at half-maximal effect; nearly all actives have a fitted effect of over 40% in size
Target sequence (Q9NUW8 whole entry, looked up): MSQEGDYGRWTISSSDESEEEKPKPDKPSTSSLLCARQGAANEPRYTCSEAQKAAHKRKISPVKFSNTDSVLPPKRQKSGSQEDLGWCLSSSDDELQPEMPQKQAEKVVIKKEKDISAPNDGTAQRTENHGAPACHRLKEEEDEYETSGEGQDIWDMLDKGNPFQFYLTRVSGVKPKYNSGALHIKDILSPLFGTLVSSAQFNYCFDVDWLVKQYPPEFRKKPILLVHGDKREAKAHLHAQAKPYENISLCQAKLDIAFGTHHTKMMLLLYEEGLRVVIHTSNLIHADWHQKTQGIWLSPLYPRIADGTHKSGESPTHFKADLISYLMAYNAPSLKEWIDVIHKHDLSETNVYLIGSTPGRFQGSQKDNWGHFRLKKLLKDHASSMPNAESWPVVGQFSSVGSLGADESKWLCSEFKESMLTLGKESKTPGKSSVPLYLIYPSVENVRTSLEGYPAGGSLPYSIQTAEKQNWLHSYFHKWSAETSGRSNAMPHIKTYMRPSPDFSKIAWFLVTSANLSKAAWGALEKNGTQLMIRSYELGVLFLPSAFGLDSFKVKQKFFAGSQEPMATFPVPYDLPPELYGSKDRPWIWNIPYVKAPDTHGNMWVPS
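Recombinant human Tdp1 (E. coli-expressed, 1 nM final) preincubated with compounds 15 min at room temperature, then 5'-biotin/3'-phosphotyrosine-FITC DNA substrate (15 nM final) added for 5 min. AlphaScreen beads (10 ug/ml final) added 10 min; cleavage lowers signal.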
Starred values were filed as active, the others as inactive; i = inactive; ? = inconclusive; / = no result shown; [ ] = remark or other dose. Unless noted, calls follow the shape of the dose curve; as a rule, active = well fitted curve in the direction sought with a large enough effect; inconclusive = small, poorly fitted or top-dose-only effect, or another doubt; inactive = no such curve, though single readings can be large; an effect the other way counts as inactive or inconclusive. % is scaled to controls: 0 for no effect and ±100 for the full control effect.

SMILES	Giardia kill	ELG1 DNA repair	TDP1 cell CPT	IL1B secr inh	DT40 TDP1 no CPT	TDP1 inh
Cc1ccccc1/C=C/C1=NCCN1	-26.0	22.9%	-14.0%	-91.8*	-0.2%	-7.2%
COc1ccc(Cl)cc1NC(=S)N1CCCC1	-19.2	-6.5%	13.8%	9.2	-10.1%	7.4%
CCCOc1ccc2c(C)c(CC(=O)OC)c(=O)oc2c1	4.3	?	?	-18.3	10.3µM*	10.9%
COC(=O)c1cc(CSc2nc3ccc(C)cc3[nH]2)oc1C	-6.6	?	16.4µM*	-5.4	18.4µM*	4.9%
CCCCNc1c(-c2ccc(SC3CCCCC3)cc2)nc2cnccn12	15.7	?	14.6µM*	-13.1	?	-0.8%
COc1ccccc1NC(=O)C(=O)NCC1CCCN1S(=O)(=O)c1cccs1 (centres undefined)	17.3	-17.6%	?	-16.3	?	-4.1%[0.505 µM]
CC(=O)N1CCc2cc(Br)cc(S(=O)(=O)N3CCCCCC3)c21	-1.2	?	-19.3%	-7.4	-14.8%	0.0%
CC1CCN(CC(O)COCCOc2ccc(Br)cc2)CC1 (centres undefined)	-4.3	-1.9%	-19.8%	-7.8	?	-1.8%
Cc1ccc(C(=O)NCCNS(C)(=O)=O)cc1	4.5	-0.1%	-25.8%	0.5	12.8%	5.8%
OC(COc1cc(Cl)c(Cl)cc1Cl)CN1CCN(c2ncccn2)CC1 (centres undefined)	-3.5	?	18.4µM*	-16.2	?	-13.7%
Cc1cccn2c(=O)c3cc(C(=O)N4CCCCC4C)sc3nc12 (centres undefined)	-4.2	?	?	33.7	?	0.1%
COc1ccc(C)cc1S(=O)(=O)Nc1ccc2c(c1)N(C(C)=O)CCC2	4.6	5.9%	25.9µM*	11.4	16.4µM*	-0.1%
CCc1cc(=O)n2[nH]c(-c3ccccc3)c(-c3ccccc3)c2n1	-5.7	?	?	33.7	20.6µM*	/
CCOC(=O)C1=CN(Cc2ccc(OC)cc2)C=C(C(=O)OCC)C1c1cccs1	?	?	?	-63.9*	?	?
CCCn1c(-c2ccc(F)cc2)nc2c(N3CCC(N(C)C)C3)nc(C)nc21 (centres undefined)	/	/	/	/	/	3.9%
O=C(CSc1ncnc2c1cnn2-c1cccc(Cl)c1)NCC1CCCO1 (centres undefined)	27.8	-13.4%	?	-16.6	14.6µM*	2.7%
COc1ccc(N(CC(=O)Nc2ccccc2F)S(=O)(=O)c2ccc(C)c([N+](=O)[O-])c2)cc1	1.2	-14.0%	?	-8.9	23.1µM*	-2.7%
COc1ccc(C(=O)N/N=C/c2ccc3cccc(O)c3n2)cc1	-0.3	?	?	-27.2	5.17µM*	0.0%
COc1ccc(C(C)=O)cc1OCc1ccccc1	/	/	5.3%	-0.5	?	/
COc1cccc(-c2onc3ccc(C4(C)OCCO4)cc23)c1	7.8	?	?	-87.1*	?	5.9%
COc1ccc(C(C(=O)NC(C)(C)C)N(CCC(C)C)C(=O)CCC(=O)Nc2cc(C)on2)cc1 (centres undefined)	0.2	0.9%	?	?	?	/
Cc1cnc(C)c(-c2ccc(F)c3c2OC(CNC(=O)/C=C/c2cccs2)C3)n1 (centres undefined)	/	/	?	/	20.6µM*	/
COc1ccc(-c2nc(-c3ccc(Br)cc3)no2)c(OC)c1	-4.7	/	-0.4%	?	-41.8%	4.1%
COc1ccc2sc(N(Cc3cccnc3)C(=O)C3CCCCC3)nc2c1	/	/	13µM*	/	23.1µM*	2.6%
O=C(CSc1nc2cc(Cl)ccc2c(=O)n1Cc1ccco1)Nc1ccc(S(=O)(=O)N2CCOCC2)cc1	3.2	?	-23.9%	-5.2	-20.3%	3.5%
COc1ccc(-c2ccc(C#N)c(SCC(=O)Nc3sc4c(c3C#N)CCC4)n2)cc1OC	-11.2	?	23.1µM*	-4.8	14.6µM*	0.5%
O=C(c1ccc2nc[nH]c2c1)N1CCN(c2cccc(C(F)(F)F)c2)CC1	-9.0	7.0%	?	i	16.4µM*	4.5%

Screens (PubChem)
